Assay results reported in PubChem BioAssay.
A number with no mark means an inactive call. Activity calls are given as the source filed them.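 The calls were made as follows: active = inhibition at or above 50% relative to wild type and mutant plate controls; inactive = inhibition below 50%.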

Assay: inhibitors of Chlamydomonas gravitaxis, primary screen, whole organism, Chlamydomonas reinhardtii, WT vs cilia-less mutant, absorbance, 96-well (AID 463189);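 also: 0% = wild type cc124 cells in DMSO and 100% = ciliumless bld1 mutant cells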
Settings: OD600 absorbance, 2 days, at 10 µM, stronger effect = higher value
`N[C@@H](CS(=O)O)C(=O)O` gave an inhibition of 7.29%. `CCCCCCCCCCCCCCCCCC(=O)OC(CC(=O)O)C[N+](C)(C)C` (stereo not given) gave an inhibition of 6.23%. `NOCC(=O)O` showed an inhibition of -13.3%. Work on `CC(C)c1ccc2c(c1)c(SC(C)(C)C)c(CC(C)(C)C(=O)O)n2Cc1ccc(Cl)cc1` yielded an inhibition of 9.82%. Work on `COc1ccccc1N1CCN(CCN2C(=O)CC3(CCCC3)CC2=O)CC1` yielded an inhibition of -4.14%. For `O[Si](CCCN1CCCCC1)(c1ccc(F)cc1)C1CCCCC1` (stereo not given), the inhibition was -1.85%. `OC1(c2ccc(Cl)cc2)CCN(Cc2c[nH]c3ccccc23)CC1` showed an inhibition of 21.4%. Compound `CCCC(=O)NCCc1c2n(c3ccc(OC)cc13)Cc1ccccc1-2` has an inhibition of -1.81%. `CCOC(=O)C(C)(C)Oc1ccc(Cl)cc1` showed an inhibition of -6.65%. Work on `O=C1CCC(c2ccc(-n3ccnc3)cc2)=NN1` yielded an inhibition of -5.18%. In the case of `COC1=C(OC)C(=O)c2ccccc2C1=O`, the inhibition is reported as 159% (active). For `COc1cccc(C(=O)NCCN2CCN(c3ccc(Cl)cc3)CC2)c1`, the inhibition was 0.497%. With `C=CCN1CCc2c(cc(O)c(O)c2Cl)C(c2ccccc2)C1` (stereo not given) the inhibition was -7.02%. With `C[N+](C)(CCCCCC[N+](C)(C)CCCN1C(=O)c2cccc3cccc(c23)C1=O)CCCN1C(=O)c2cccc3cccc(c23)C1=O` the inhibition was 101% (active). `NC(C(=O)N[C@@H]1C(=O)N2C(C(=O)O)=C(Cl)CS[C@H]12)c1ccccc1` (stereo not given in full) showed an inhibition of 7.28%. `NC(=O)c1cc[n+](CC2=C(C(=O)O)N3C(=O)[C@@H](NC(=O)[C@@H](c4ccccc4)S(=O)(=O)[O-])[C@H]3SC2)cc1` showed an inhibition of -6.94%. In the case of `CCN(CC)CCOC(=O)c1cc(Cl)c(N)cc1OC`, the inhibition is reported as 2.34%. With `CC1COc2c(N3CCN(C)CC3)c(F)cc3c(=O)c(C(=O)O)cn1c23` (stereo not given) the inhibition was 6.49%. For `C=CC1(C)CC(=O)C2(O)C(C)(O1)C(OC(C)=O)C(O)C1C(C)(C)CCC(O)C12C` (stereo not given), the inhibition was -1.2%. For `C[n+]1cc2c3c(ccc2c2ccc4cc5c(cc4c21)OCO5)OCO3`, the inhibition was 145% (active). `O=C(O)C1=CCNCC1` showed an inhibition of 0.676%. `O=C(O)CNC(=O)C(CS)Cc1ccccc1` (stereo not given) gave an inhibition of -0.967%. For `CNc1cc(NS(=O)(=O)c2ccc(N)cc2)nc(NC)n1`, the inhibition was -3.79%. `CC(C)C(=O)Nc1ccc([N+](=O)[O-])c(C(F)(F)F)c1` gave an inhibition of -17.5%. `CN1CCN(C2Cc3ccccc3Sc3ccc(Cl)cc32)CC1` (stereo not given) gave an inhibition of 30.5%. With `Oc1ccc(C2CNCCc3c2cc(O)c(O)c3Cl)cc1` (stereo not given) the inhibition was -6.72%. For `CNc1ncnc2c1ncn2[C@@H]1O[C@H](CO)[C@H](O)C1O` (stereo not given in full), the inhibition was 7.79%. `C[N+](C)(C)CCO` showed an inhibition of 2.98%. `Nc1ncnc2c1c(-c1ccc(Oc3ccccc3)cc1)cn2C1CCCC1` showed an inhibition of 35.3%. `O=C1c2c(O)ccc(O)c2C(=O)c2c(NCCNCCO)ccc(NCCNCCO)c21` gave an inhibition of 28.8%. For `N[C@H](CCC(=O)NCS(=O)(=O)O)C(=O)O`, the inhibition was 4.82%. Compound `COC1(C2=NCCN2)COc2ccccc2O1` (stereo not given) has an inhibition of 7.5%. Compound `CC(C)NCC(O)c1ccc(NS(C)(=O)=O)cc1` (stereo not given) has an inhibition of -0.482%. With `OC[C@H]1O[C@@H](n2cnc3c(Nc4ccccc4)ncnc32)C(O)[C@H]1O` (stereo not given in full) the inhibition was -0.892%. Compound `O=C1NCC2(CCN(CCc3ccccc3)CC2)O1` has an inhibition of -9.32%. With `CNCC(O)c1ccc(O)c(O)c1` (stereo not given) the inhibition was 4.49%. `CN1CCc2ccccc2Cc2[nH]c3ccccc3c2CC1` gave an inhibition of 10.8%. In the case of `O=C(CCc1ccc(O)cc1)c1c(O)cc(O)cc1O`, the inhibition is reported as -0.519%. For `NNc1nncc2ccccc12`, the inhibition was -2.73%. `CC(C)Cn1c(=O)n(C)c(=O)c2[nH]cnc21` gave an inhibition of 1.72%.
